# PTHR1 ag = agonists of human PTHR1 parathyroid hormone receptor; Q03431; HEK293 GP2 PTHR1 cells, GloSensor cAMP luminescence, 1 h; Potency, µM (doses to about 115 µM), for inactives: at the highest dose activation, most hits filed as activators; hit rate 0.075% among 410,000; note: potency is the fitted concentration of half-maximal effect; nearly all actives have a fitted effect of over 55% in size
#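 HEK-293-derived GP2 cells expressing PTHR1 and a GloSensor cAMP reporter, 3,000/well, plated overnight, given luciferin plus IBMX (each 0.5 mM as added) for 1 h at 37 °C, then compound for 1 h at 37 °C. Luminescence was read after 15 min at room temperature.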
# GLP1R inv ag = GLP-1 receptor (human) inverse agonism | HEK293 GLP-1R CRE-luciferase, luminescence, 24 h; GLP-1R form is constitutively active | Potency, µM (titrated, usually from 38.3 µM), for the others: at the top dose activity change, negative = inhibition, hits mostly inhibitors | hit rate 1.6% among 410,000; note: potency is the fitted concentration of half-maximal effect; % is set by controls: 0 for no effect and ±100 for the full control effect; nearly all actives have a fitted effect of over 55% in size
# Target sequence (P43220 whole entry, looked up): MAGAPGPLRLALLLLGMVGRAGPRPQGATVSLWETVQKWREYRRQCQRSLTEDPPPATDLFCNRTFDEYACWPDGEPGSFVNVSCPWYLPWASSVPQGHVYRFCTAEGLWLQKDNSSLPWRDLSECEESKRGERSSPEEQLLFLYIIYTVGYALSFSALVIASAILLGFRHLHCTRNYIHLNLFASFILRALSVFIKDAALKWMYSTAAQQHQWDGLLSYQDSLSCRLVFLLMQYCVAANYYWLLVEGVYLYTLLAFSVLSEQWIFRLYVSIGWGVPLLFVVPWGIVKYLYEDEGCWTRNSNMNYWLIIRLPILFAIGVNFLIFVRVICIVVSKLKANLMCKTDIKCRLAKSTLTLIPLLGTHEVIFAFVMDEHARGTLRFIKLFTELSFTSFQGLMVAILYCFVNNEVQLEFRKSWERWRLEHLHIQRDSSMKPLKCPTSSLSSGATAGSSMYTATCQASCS
#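 Inverse agonists were sought by their lowering of basal cAMP reporter luciferase output in HEK293 cells stably carrying constitutively active human GLP-1R, after 24 h compound treatment.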
# GLP-1R agonist = agonists of human GLP-1 receptor; P43220; HEK293 GLP-1R CRE-luciferase, luminescence, 4-6 h; cells express a hypersensitive GLP-1R form; Potency, µM (titrated, usually from 45.6 µM), inactives show top-dose activation, actives largely listed as activators; hit rate 0.007% among 380,000; note: potency is the fitted concentration of half-maximal effect; % of control where 0% means no effect
# LDHA inh = inhibitors of human lactate dehydrogenase A; P00338; activity change, % (values are at about 110 or 230 µM); purified LDHA, NADH/diaphorase-resazurin fluorescence; active compounds read low; hit rate 0.15% among 480,000; in the data active = activity change below about -30%; inconclusive = mostly about -25% to -30%;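 note: plate controls were DMSO wells for no effect and wells without enzyme for full effect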
#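 Resorufin fluorescence (ex540/em590), read at 0 and 20 min after diaphorase/resazurin addition, reports the NADH left after a 5 min room-temperature reaction of 2 nM human LDH5 with 0.06 mM NADH and 0.2 mM pyruvate.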
# mIDH1 inhibitor = human IDH1 R132H inhibition; O75874; IDH1-R132H enzyme, NADPH consumption, diaphorase/resazurin fluorescence; Potency, µM (titrated, usually from 76.6 µM), for the others: top-dose activity change, negative = inhibition, actives largely listed as inhibitors; hit rate 0.093% among 390,000; AID 602179; note: potency is the fitted concentration of half-maximal effect; % is set by controls: 0 for no effect and ±100 for the full control effect; nearly all actives have a fitted effect of over 65% in size
#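 IDH1-R132H (0.5 ug/mL) preincubated 30 min with compound, then NADPH (0.016 mM) and alpha-KG (2 mM) added; 80 min at RT, pH 7.5. Remaining NADPH coupled via diaphorase/resazurin to fluorescence (540/590 nm); concentration-response curves normalized to no-enzyme control.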
# HEK293 tox = cytotoxicity in counter-screen for GLP-1R inverse agonists; HEK293 cAMP-luciferase reporter cells, luminescence, 24 h; Potency, µM (titrated, usually from 38.3 µM), for the others: at the top dose activity change, negative = inhibition, most hits filed as inhibitors; hit rate 0.13% among 410,000; AID 624418;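 note: loss of luciferase light is scored as toxicity; potency is the fitted concentration of half-maximal effect; % is set by controls: 0 for no effect and ±100 for the full control effect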
#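 MLSMR compounds, 24 hr on cells at 37 deg C/5% CO2; luminescence after luciferase reagent (12 min RT). Inhibition counted as the undesired cytotoxic outcome.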
# An asterisk follows results filed as active; i = inactive; ? = inconclusive; nt = not tested or not shown; [ ] = remark or other dose. Only some compounds are listed: those with a hit (about 1.7% of all), similar ones and a draw of the others. Unless noted, calls come from the whole dose curve; as a rule, active = well fitted curve in the direction sought with a large enough effect; inconclusive = small, poorly fitted or top-dose-only effect, or another doubt; inactive = no such curve, though single readings can be large; an effect the other way counts as inactive or inconclusive.
SMILES,PTHR1 ag,GLP1R inv ag,GLP-1R agonist,LDHA inh,mIDH1 inhibitor,HEK293 tox
COc1cc2nc(Nc3cccc(F)c3)nc(N)c2cc1OC,-16.9%,10µM*,6.0%,-1.6,0.0%,?
COC(=O)c1cn(Cc2ccc(F)cc2)c2ccccc12,-46.6%,11.2µM*,15.6%,-0.5,6.8%,2.2%
c1ccc(CCNCc2ccco2)cc1,nt,nt,nt,0.8,nt,nt
CCOc1cc(CNC(C)(C)CO)cc(Br)c1OCc1ccc(Cl)cc1Cl,i,5.01µM*,-16.0%,-3.0,10.5%,?
O=C(Nc1ccc(F)cc1)NC1CCN(Cc2ccccc2)CC1,-32.0%,?,-1.0%,0.5,7.5%,-25.6%
Cc1cccc(NC(=O)Oc2ccc(Cl)c3cccnc23)c1,i,10µM*,14.4%,6.7,-3.2%,?
COc1cc2c(cc1OC)CN(c1ccc([N+](=O)[O-])c(C(F)(F)F)c1)CC2,-35.6%,7.94µM*,-6.5%,-2.7,4.4%,10µM*
O=C(Nc1ccc(Cl)c(C(F)(F)F)c1)NC1CC2CCCC(C1)N2Cc1ccccc1 (centres undefined),-14.6%,2.51µM*,-5.9%,1.0,-9.9%,?
Cc1ccc(NCc2cccn2-c2nnc(N3CCC(C(=O)NCc4ccc(OC(C)C)cc4)CC3)s2)cc1,-25.2%,10µM*,nt,-3.0,nt,-15.9%
Cc1ccc2c(CCN)c(C)[nH]c2c1C,nt,nt,nt,0.6,nt,nt
O=C1NC(=O)C(=Cc2cc(Cl)ccc2OCc2ccc(C(=O)O)cc2)C(=O)N1,-21.7%,-15.2%,-0.5%,-89.9*,-5.7%,-3.4%
COc1cc(CNC2CN3CCC2CC3)cc(Cl)c1OCc1ccccc1Cl (centres undefined),nt,nt,nt,1.2,nt,nt
CCCCCCCCCCCCCCCCn1cc[n+](C)c1,-30.8%,7.08µM*,-3.1%,2.1,4.9%,?
COc1ccc(CCNC(=O)N2c3ccccc3Sc3ccccc32)cc1,-31.7%[57.5 µM],7.94µM*,7.1%,-4.7,2.4%,-18.0%
O=C(COc1ccc(Br)cc1)N1CCN(Cc2c[nH]c3ccccc23)CC1,-94.9%,?,8.0%,-10.5,2.7%,-25.9%
CC(C)CCn1c(N)c(C(=O)NCc2cccs2)c2nc3ccccc3nc21,-20.1%,0.0%,1.2%,7.4,3.0%,18.1%
Cc1ccccc1C(=O)Oc1cccc(Nc2ncnc3ccccc23)c1,i,11.2µM*,-15.8%,-0.8,2.2%,-25.1%
CC[C@@H](C(=O)[C@@H](C)[C@@H](O)[C@H](C)[C@@H]1O[C@@H]([C@@H](CC)C(=O)O)CC[C@@H]1C)[C@H]1O[C@]2(C=C[C@@H](O)[C@]3(CC[C@@](C)([C@H]4CC[C@](O)(CC)[C@H](C)O4)O3)O2)[C@H](C)C[C@@H]1C,-47.4%,?,-15.5%,-2.7,5.8%,3.98µM*
COc1c(/C=C(\C)[N+](=O)[O-])cc2c(c1OC)OCO2,nt,nt,nt,-1.4,nt,nt
Cc1cc(C)nc(SC(Cl)(Cl)Cl)n1,nt,nt,nt,-0.9,nt,nt
COc1ccc(C2SCC(=O)Nc3c2c(C)nn3C)cc1 (centres undefined),nt,nt,nt,-0.7,nt,nt
CCc1c(C2(O)CCCCC2)[nH]c2ccc(C(F)(F)F)cc12,-25.2%,2.24µM*,8.3%,1.2,0.6%,?
CN1C(=O)NC(=O)C2(Cc3c(ccc4ccccc34)N(C)C2)C1=O (centres undefined),nt,nt,nt,44.9,nt,nt
CN(C)C(Cc1ccccc1)C(=O)c1ccccc1 (centres undefined),i,10.1%,15.0%,-0.7,6.4%,4.0%
COc1ccc(-n2c(/C=C/c3ccco3)nc3ccccc3c2=O)cc1,nt,nt,nt,1.3,nt,nt
SMILES,PTHR1 ag,GLP1R inv ag,GLP-1R agonist,LDHA inh,mIDH1 inhibitor,HEK293 tox
CC(=O)Nc1ccc(S(=O)(=O)N2Cc3ccccc3-n3nncc3C2)cc1,-22.8%,7.4%,3.1%,-30.0*,-4.7%,-6.1%
CN(C)C(=O)Oc1ccc(Cl)c2ccccc12,-3.3%[57.5 µM],-24.9%,-1.3%,-7.0,6.7%,-11.9%
CCC1C(c2ccccc2)N(C)C(c2ccccc2)CC1(O)c1ccccc1 (centres undefined),-13.6%,2.51µM*,-0.1%,3.4,0.0%,?
CCCc1nc2ccccc2c(=O)n1-c1ccc(O)cc1,i,?,26.5%,-1.9,-9.6%,0.4%
CCN1CCN(Cc2ccc(NC(=O)c3ccc(C)c(NC(=O)C(=O)c4c[nH]c5ccccc45)c3)cc2C(F)(F)F)CC1,-24.9%,5.62µM*,-6.7%,1.3,-0.5%,?
COc1ccc(NC(=O)CN(c2ccc([N+](=O)[O-])cc2)S(=O)(=O)c2ccccc2)cc1,i,6.31µM*,2.7%,-0.1,6.1%,?
c1ccc(CNc2c3c(nc4ccccc24)CCC3)cc1,-84.3%,?,5.8%,-4.2,0.0%,?
O=C(NCCCN1CC1)Nc1cccc2ccccc12,12.1%,0.0%,-2.9%,6.5,10.6%,6.8%
CC(C)=CCc1c(O)cc2c(c1O)C(=O)CC(c1ccc(O)cc1)O2 (centres undefined),-10.2%,12.6µM*,7.4%,-1.8,-11.7%,-7.3%
Clc1ccccc1CNC1CN2CCC1CC2 (centres undefined),i,2.4%,-2.2%,-3.8,-1.2%,-6.1%
O=C(COc1ccc(Cl)cc1)N(c1ccc(Cl)cc1)C1CN2CCC1CC2 (centres undefined),i,8.91µM*,3.2%,-5.1,2.2%,?
CN(Cc1ccccc1)C(=O)c1ccc(NC(=O)C2CCN(C(=O)OC(C)(C)C)CC2)cc1,-13.5%,5.01µM*,-0.5%,0.6,-2.4%,14.1%
C=CCn1c(C)c(C(=O)OCC)c2cc(O)ccc21,nt,nt,nt,11.1,nt,nt
CC(C)c1cccc(C(C)C)c1OC(=O)NC(=O)c1c(F)cccc1F,-6.6%,8.91µM*,-2.6%,-0.8,9.3%,11.2%
CC(C)(C)OC(=O)N(CCc1ccccc1)Cc1ccc(OCc2cccc(NC(=O)c3ccccc3)c2)cc1,i,7.94µM*,6.0%,-3.3,7.9%,3.1%
C[C@]12CC[C@H](N)CC1=CCC1C2CC[C@@]2(C)C1CC[C@@H]2O (some centres undefined),i,?,-0.9%,-8.0,-3.7%,?
O=C(COc1ccc(Cl)cc1)N(c1ccccc1Cl)C1CN2CCC1CC2 (centres undefined),-26.7%,2.51µM*,1.2%,-1.8,2.6%,?
N#CC(C#N)=NNc1ccc(S(N)(=O)=O)cc1,-21.7%,?,-1.1%,-45.0*,-20.2%,?
CNCC[C@H](Oc1cccc2ccccc12)c1cccs1,i,11.2µM*,-1.3%,-5.4,-6.1%,-13.0%
